Experiment [1] addresses Luciferin 4-monooxygenase (Photinus pyralis) (UniProt P08659). Put plainly: qHTS assay to identify small molecule inhibitors of firefly luciferase (AID 1224835). For activity change, negative = inhibition: series mostly up to about 120 µM. Note: nearly all actives have a fitted effect of over 25% in size. Note: potency is the fitted concentration of half-maximal effect. An outline of the steps:
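Biochemical qHTS: compounds run as interplate titrations against purified firefly enzyme, with D-luciferin and ATP each at its KM concentration. Light output recorded by CCD imaging.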

The nature of experiment [2]: qHTS assay to identify small molecule agonists of the constitutive androstane receptor (CAR) signaling pathway - cell viability counter screen (AID 1224836). Note: series mostly up to about 92 µM; nearly all actives have a fitted effect of over 45% in size. An outline of the steps: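 23 h treatment, 37 C, 5% CO2. Cell line: HepG2 stably expressing hCAR with a CYP2B6-2.2kb construct. Co-treatment: PK11195, 0.75 uM final. Read-out: CellTiter-Fluor fluorescence intensity.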
In general terms: Quantitative high-throughput screening tests each substance at several concentrations.

A short description of experiment [3]: qHTS assay to identify small molecule antagonists of the constitutive androstane receptor (CAR) signaling pathway - cell viability counter screen (AID 1224837). Note: series mostly up to about 92 µM; nearly all actives have a fitted effect of over 45% in size. An outline of the steps: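 Counter screen run in HepG2-CYP2B6-hCAR cells: 4 hr settle, compound titration (15 concentrations) with 50 nM CITCO, 23 hr at 37 C/5% CO2, CellTiter-Fluor fluorescence.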
Experiment [4] can be described thus: qHTS assay to identify small molecule antagonists of the estrogen related receptor signaling pathway with the pleiotropic PPARgamma coactivator (PGC) from Tox21 10K library - cell viability counter screen (AID 1224840; active = well fitted cell-killing curve with a large enough effect in the repeat runs, not every such curve was filed as active; note: nearly all actives have a fitted effect of over 40% in size). An outline of the steps: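 Following seeding of 2,000 PGC/ERR cells/well and 6 hours' incubation, test compounds were delivered in DMSO. The plates then sat 17.5 hours at 37 C before a fluorogenic live-cell protease reagent (CellTiter-Fluor) was read after 30 min.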

Experiment [5] has as its target Thyrotropin receptor (Homo sapiens) (UniProt P16473). Put plainly: qHTS assay to identify small molecule agonists of the thyroid stimulating hormone receptor (TSHR) signaling pathway (AID 1224843; calls by dose curve; note: nearly all actives have a fitted effect of over 45% in size; note: potency is the fitted concentration of half-maximal effect). An outline of the steps:
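Steps: seed 800 TSHR-HEK293 cells per well; add test compound and hold 30 min at ambient temperature; dispense cAMP-d2 then anti-cAMP cryptate; incubate 1 h at ambient; measure fluorescence intensity.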

The nature of experiment [6]: qHTS assay to identify small molecule agonists of the hypoxia (HIF-1) signaling pathway - cell viability counter screen (AID 1224844; calls by dose curve; note: nearly all actives have a fitted effect of over 50% in size; note: potency is the fitted concentration of half-maximal effect). An outline of the steps:
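Cells (HRE-bla ME-180, 2,000 per well) sat 5 hrs at 37C, got compound for 17 hrs, were read for CCF4-AM FRET, and were finally lysed with CellTiter-Glo for a 30 min room-temperature luminescence read.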

In experiment [7] the target is Nuclear receptor subfamily 1 group I member 3 (Homo sapiens) (UniProt Q14994). Put plainly: qHTS assay to identify small molecule antagonists of the constitutive androstane receptor (CAR) signaling pathway (AID 1224838).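 Note: HepG2 cells stably expressing hCAR with CYP2B6 luciferase reporter stimulated by CITCO; nearly all actives have a fitted effect of over 40% in size.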 An outline of the steps: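 Cell line: HepG2 double-stable for hCAR and CYP2B6-2.2kb reporter. Agonist: CITCO, 50 nM final. Compounds: 15 concentrations, 24 h, 37 C. Detection: ONE-Glo luminescence.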

Experiment [8] has the same target. Put plainly: qHTS assay to identify small molecule agonists of the constitutive androstane receptor (CAR) signaling pathway (AID 1224839). Note: nearly all actives have a fitted effect of over 15% in size. Note: potency is the fitted concentration of half-maximal effect. An outline of the steps:
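Compounds tested at 15 concentrations on HepG2 cells stably harbouring hCAR and CYP2B6-2.2kb reporter constructs, co-treated with PK11195 (0.75 uM final), 24 h at 37 C; luminescent reporter signal quantified.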

Experiment [9] is described as follows: qHTS assay to identify small molecule antagonists of the estrogen related receptor signaling pathway with the pleiotropic PPARgamma coactivator (PGC) from Tox21 10K library (AID 1224841; call rule not given here; note: series mostly up to about 92 µM; actives are mostly falling curves and most rising ones were filed inactive; nearly all actives have a fitted effect of over 50% in size). An outline of the steps: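 qHTS antagonist format: PGC/ERR cells, 2k/well, compound in DMSO by pin transfer after 6 h attachment, 18 h treatment at 37 C, One-Glo luminescence read at 30 min.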

Experiment [10] is described as follows: qHTS assay to identify small molecule agonists of the estrogen related receptor signaling pathway with the pleiotropic PPARgamma coactivator (PGC) from Tox21 10K library (AID 1224842). Note: nearly all actives have a fitted effect of over 15% in size. An outline of the steps: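 PGC/ERR reporter cell line, 2,000 cells per well, incubated 6 h at 37 C before 23 nL compound in DMSO was added. After 18 h at 37 C, One-Glo luminescence read following 30 min at room temperature.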

Records with an inconclusive call do not appear. Values without a mark were called inactive. Activity calls are given as the source filed them. Unless noted, calls come from the whole dose curve; as a rule, active = well fitted curve in the direction sought with a large enough effect in the repeat runs; inconclusive = weak or mixed curves; inactive = no such curve, though single readings can be large; an effect the other way counts as inactive or inconclusive.
% is set by controls: 0 for no effect and ±100 for the full control effect.

Chain of Thyrotropin receptor (Homo sapiens) (P16473 whole entry, looked up): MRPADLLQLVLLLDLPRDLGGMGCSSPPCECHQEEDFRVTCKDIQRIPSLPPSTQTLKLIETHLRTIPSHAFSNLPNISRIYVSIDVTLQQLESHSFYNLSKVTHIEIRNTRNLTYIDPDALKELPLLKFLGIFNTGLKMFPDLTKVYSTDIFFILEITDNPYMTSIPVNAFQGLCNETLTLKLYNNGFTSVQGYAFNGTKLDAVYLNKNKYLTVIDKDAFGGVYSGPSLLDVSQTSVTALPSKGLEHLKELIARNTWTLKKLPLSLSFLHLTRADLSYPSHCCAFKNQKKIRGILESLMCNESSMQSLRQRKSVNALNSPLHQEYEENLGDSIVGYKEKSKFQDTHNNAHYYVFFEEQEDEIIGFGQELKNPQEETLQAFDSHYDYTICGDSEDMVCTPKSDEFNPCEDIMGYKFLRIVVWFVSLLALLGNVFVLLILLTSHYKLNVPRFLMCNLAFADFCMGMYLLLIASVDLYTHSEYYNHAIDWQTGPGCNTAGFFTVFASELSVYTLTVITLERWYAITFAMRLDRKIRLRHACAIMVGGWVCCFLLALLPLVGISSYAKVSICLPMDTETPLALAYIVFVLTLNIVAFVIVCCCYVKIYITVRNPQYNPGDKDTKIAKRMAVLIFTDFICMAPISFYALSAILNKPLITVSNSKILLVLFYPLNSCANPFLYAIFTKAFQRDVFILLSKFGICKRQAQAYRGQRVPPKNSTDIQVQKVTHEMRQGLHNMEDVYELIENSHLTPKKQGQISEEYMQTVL
Chain of Nuclear receptor subfamily 1 group I member 3 (Homo sapiens) (Q14994 whole entry, looked up): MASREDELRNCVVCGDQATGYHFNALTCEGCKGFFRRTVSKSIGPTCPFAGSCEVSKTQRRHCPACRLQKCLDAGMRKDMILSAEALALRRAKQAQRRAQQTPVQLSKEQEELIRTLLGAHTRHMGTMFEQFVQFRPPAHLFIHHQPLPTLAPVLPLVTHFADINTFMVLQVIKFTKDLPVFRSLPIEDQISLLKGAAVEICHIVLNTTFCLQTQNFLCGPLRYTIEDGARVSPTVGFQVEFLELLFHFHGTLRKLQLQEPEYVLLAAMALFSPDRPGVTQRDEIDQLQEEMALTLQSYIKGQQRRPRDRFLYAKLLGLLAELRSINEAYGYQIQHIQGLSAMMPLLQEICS
Chain of Luciferin 4-monooxygenase (Photinus pyralis) (P08659 whole entry, looked up): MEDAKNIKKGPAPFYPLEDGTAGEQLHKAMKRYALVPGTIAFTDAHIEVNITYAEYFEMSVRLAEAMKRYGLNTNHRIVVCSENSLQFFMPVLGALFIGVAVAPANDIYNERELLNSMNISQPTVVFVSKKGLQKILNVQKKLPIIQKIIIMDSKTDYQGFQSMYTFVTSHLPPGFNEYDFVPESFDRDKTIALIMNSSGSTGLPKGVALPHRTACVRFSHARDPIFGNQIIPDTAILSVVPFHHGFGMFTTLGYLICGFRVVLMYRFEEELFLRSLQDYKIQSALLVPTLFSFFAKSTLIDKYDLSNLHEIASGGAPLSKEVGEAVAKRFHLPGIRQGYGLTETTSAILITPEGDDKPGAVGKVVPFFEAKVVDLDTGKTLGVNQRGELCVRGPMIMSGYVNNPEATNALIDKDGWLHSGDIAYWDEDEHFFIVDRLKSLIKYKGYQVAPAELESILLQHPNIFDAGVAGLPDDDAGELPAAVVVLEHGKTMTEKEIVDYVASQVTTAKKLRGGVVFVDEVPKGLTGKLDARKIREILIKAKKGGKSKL

As to `COc1ccc([C@@H]2Sc3ccccc3N(CCN(C)C)C(=O)[C@@H]2OC(C)=O)cc1`, the Potency result in experiment [1], in [2], in experiment [3], in experiment [4] and in experiment [5] was “inactive” throughout. In addition, in experiment [6], the Potency is 21.3 µM (active).
As for `COCCO`, the Potency entry in experiment [1], in [3], in experiment [7], in experiment [8], in experiment [4] and in [6] was “inactive” in each case.
For `COc1ccc(C(C)=O)cc1`, the Potency result in experiment [1], in experiment [3], in experiment [7], in experiment [8], in experiment [4] and in experiment [6] was “inactive” in each case.
Consider `CC(=O)/C=C/C1C(C)=CCCC1(C)C` (stereo not given), for which the Potency entry in [1], in experiment [2], in [3], in [4] and in experiment [6] was “inactive” each time.
As to `Cc1nc2ccccc2n1Cc1ccc(Cl)cc1`, the Potency result in [1], in experiment [2], in experiment [7] and in experiment [4] was “inactive” throughout. For the same compound, the Potency in [8] was 11.9 µM (active).
In the case of `CC(C)NCC(O)COc1ccc(CC(N)=O)cc1` (stereo not given), the Potency result in experiment [1], in experiment [2], in [3], in experiment [4], in experiment [5] and in experiment [6] was “inactive” in each case.
As to `SC1CCCC1`, the Potency result in [1], in experiment [2], in [3], in experiment [4], in [5] and in [6] was “inactive” in each case.
For the compound `CN(C)CCCOc1nn(Cc2ccccc2)c2ccccc12`, the Potency result in experiment [1], in experiment [3], in experiment [7], in [4], in [9] and in experiment [10] was “inactive” each time. The Potency result in experiment [5] and in experiment [6] was “inactive” in each case.
As to `CN(C(=O)CCCOc1ccc2[nH]c(=O)ccc2c1)C1CCCCC1`, the Potency result in [1], in experiment [3], in [7], in experiment [4], in experiment [9] and in [10] was “inactive” each time. For the same compound, the Potency entry in [6] is “inactive”. Moreover, in experiment [5], the Potency was 0.335 µM (active).
As for `Oc1ccc(Cc2ccccc2)cc1`, in experiment [1], the Potency is 65.7 µM (active). The Potency result in [3], in [7], in experiment [4], in [9] and in experiment [5] was “inactive” throughout.
On to `CCCC(C)C`, for which the Potency entry in experiment [1], in experiment [2], in [3], in [4], in [5] and in experiment [6] was “inactive” each time.
Take `Cc1c(Cn2ccnc2)c2ccccc2n1CCC(=O)O`: the Potency entry in [1], in experiment [2], in [3], in experiment [4], in experiment [5] and in [6] was “inactive” in each case.
For the compound `Cc1cccc(C(C)(C)C)c1O`, the Potency entry in experiment [1], in experiment [3], in [7], in experiment [8], in experiment [4] and in experiment [6] was “inactive” in each case.
Consider `CCCCCCCCCCCCCCC1CO1` (stereo not given), for which the Potency result in experiment [1], in [2], in experiment [3], in [4], in experiment [5] and in experiment [6] was “inactive” each time.
Consider `O=C(Cl)c1ccc([N+](=O)[O-])cc1`, for which the Potency entry in experiment [1], in experiment [2], in experiment [3], in [4], in experiment [5] and in [6] was “inactive” in each case.
In the case of `CC(C)c1ccc2c(C(C)C)cc(C(C)C)c(S(=O)(=O)O)c2c1`, the Potency result in [1], in experiment [2], in experiment [3], in experiment [4] and in [5] was “inactive” each time.
Regarding `CC(=O)O[C@@H]1C(=O)O[C@@H]2[C@H]1OC(=O)[C@@H]2OC(C)=O`, the Potency entry in experiment [1], in experiment [2], in experiment [3], in experiment [4], in [5] and in experiment [6] was “inactive” in each case.
As for `CCC(C)N(C)C(=O)c1cc2ccccc2c(-c2ccccc2Cl)n1` (stereo not given), the Potency result in experiment [1], in experiment [2], in experiment [3], in [4] and in [6] was “inactive” throughout.
As for `CCCCCCCCCCCCCCCBr`, the Potency entry in experiment [1], in experiment [2], in [3], in [4], in experiment [5] and in experiment [6] was “inactive” throughout.
In the case of `CC(=O)[C@@]1(O)CC[C@H]2[C@@H]3C[C@H](C)C4=CC(=O)CC[C@]4(C)[C@H]3CC[C@@]21C`, the Potency result in experiment [1], in experiment [3], in experiment [7], in [4], in [10] and in experiment [5] was “inactive” in each case. For the same compound, the Potency result in [6] is “inactive”.
With `CCOC(=O)CC(C)C`, the Potency result in experiment [1], in experiment [3], in [7], in [8], in [4] and in experiment [5] was “inactive” each time. Moreover, in experiment [6], the Potency entry is “inactive”.
As to `CN(C)C/C=C(/c1ccc(Br)cc1)c1cccnc1`, the Potency result in experiment [1], in experiment [2], in experiment [3], in experiment [4], in [5] and in experiment [6] was “inactive” each time.
For `OCCC1CCCCN1` (stereo not given), the Potency result in experiment [1], in experiment [2], in experiment [3], in experiment [4], in [5] and in [6] was “inactive” each time.
Consider `CCN1CCC[C@H]1CNC(=O)c1c(OC)ccc(Br)c1OC`, for which the Potency result in [1], in experiment [2], in [3], in experiment [4], in experiment [5] and in experiment [6] was “inactive” each time.
As to `N#CCc1cccc(C(F)(F)F)c1`, the Potency result in experiment [1], in experiment [2], in [3], in [4], in experiment [5] and in experiment [6] was “inactive” in each case.
As for `CC(=O)O[C@H]1C[C@@H]2CC[C@@H]3[C@H](CC[C@@]4(C)[C@H]3C[C@H]([N+]3(C)CCCCC3)[C@@H]4OC(C)=O)[C@@]2(C)C[C@@H]1N1CCCCC1`, the Potency result in [1], in [3], in experiment [7], in [8], in experiment [4] and in experiment [5] was “inactive” in each case. Besides, the Potency result in [6] was “inactive”.
Take `CCN(CC)CCOC(=O)C1(c2ccccc2)CCCC1`: the Potency result in experiment [1], in [3], in experiment [7], in [4], in experiment [9] and in [10] was “inactive” throughout. In addition, the Potency entry in experiment [5] and in experiment [6] was “inactive” each time.
For the compound `O=C(NS(=O)(=O)/C=C/c1cccs1)c1ccc(F)cc1Br`, the Potency result in [1], in [3], in experiment [7], in [8], in experiment [4] and in [6] was “inactive” in each case.
For `CCCCCCCCCCCCCCCCCBr`, the activity change, negative = inhibition in [1] is 3.44% [at 23.6 µM]. The viability change, negative = cytotoxic in experiment [2] is -1.41% [at 19 µM]; in experiment [4], 2.64% [at 19 µM]. For the same compound, the results for the activity change, negative = cytotoxicity in experiment [3] and in experiment [6] were 0.897% [at 19 µM] and 2.27% [at 15.8 µM], respectively.
For the compound `CCCCC(CC)(CO)CO`, the Potency entry in experiment [1], in experiment [3], in experiment [7], in experiment [8], in experiment [4] and in experiment [5] was “inactive” each time. Further, the Potency entry in [6] was “inactive”.

Source of the values: PubChem BioAssay (Tox21).
